Reference: PubChem BioAssay (NCI)
About 83,000 compounds went through this panel and 20% of them were active in at least one assay; those are over-represented in the sample as a whole.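 Cells were grown in 96-well plates and exposed to the test compound at a single concentration for 48 hours; results are reported as percent growth, with values below 10 considered active.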 The source made the active and inactive calls.

What was measured:
Experiment in all cases: NCI-60 one-dose screen, 48 h (100 = growth as untreated, 0 = no growth, -100 = all killed)
Conditions in all cases: 10 µM unless noted
T-47D breast = system: T-47D breast
BT-549 breast = system: BT-549 breast
MDA-MB-435 melanoma = system: MDA-MB-435 melanoma
SW-620 colon = system: SW-620 colon
HCC-2998 colon = system: HCC-2998 colon
KM12 colon = system: KM12 colon
MCF7 breast = system: MCF7 breast
HCT-116 colon = system: HCT-116 colon

Measured: growth

CC(=O)N1N=C(CCC(=O)c2nc3ccc([N+](=O)[O-])cc3[nH]2)OC1c1ccc(O)cc1 (stereo not given)
inactive: T-47D breast 85.5% | BT-549 breast 101% | MDA-MB-435 melanoma 105% | SW-620 colon 102% | HCC-2998 colon 98.7% | KM12 colon 95.8%

Clc1ccc(OCc2nc(-c3ccccc3)n[nH]2)c(Cl)c1
inactive: T-47D breast 95.6% | BT-549 breast 100% | MDA-MB-435 melanoma 97.7% | SW-620 colon 97% | HCC-2998 colon 99.8% | KM12 colon 101%

CC(C)(C)OC(=O)N1CC(Cn2cc(C(F)(F)F)c3c(Cl)ncnc32)C1
active: BT-549 breast -91.1% | MDA-MB-435 melanoma -83.4% | SW-620 colon -37.6% | MCF7 breast -32.7% | HCT-116 colon -84.5% | HCC-2998 colon -89.2% | KM12 colon -50.4%
inactive: T-47D breast 42.6%

COc1ccc(/C=C/C(=O)/C=C(/C=C/c2ccc(OC)c(OC)c2OC)OB(F)F)c(OC)c1OC
active: MDA-MB-435 melanoma 0.716% | SW-620 colon 8%
inactive: T-47D breast 50.4% | BT-549 breast 31.4% | HCC-2998 colon 59.2% | KM12 colon 22.8%

COc1ccc(-c2nn(-c3ccc(NC(=O)Nc4ccc(Cl)c(Cl)c4)cc3)cc2-c2ccncc2)cc1Cl
active: MDA-MB-435 melanoma 6.69% | HCT-116 colon 0.339% | KM12 colon 2.25%
inactive: T-47D breast 22.4% | BT-549 breast 14.2% | SW-620 colon 17.6% | MCF7 breast 13.3% | HCC-2998 colon 10.4%

O=C(CSc1nnc(-c2ccc(Cl)cc2)o1)Nc1ccc(C(=O)/C=C/c2ccccc2)cc1
inactive: T-47D breast 107% | BT-549 breast 99.8% | MDA-MB-435 melanoma 91.4% | SW-620 colon 101% | MCF7 breast 53.1% | HCT-116 colon 65.7% | HCC-2998 colon 106% | KM12 colon 100%

CC(=O)N1N=C2N(Cc3ccccc3)C(=O)c3c(sc4c3CCCC4)N2C1c1cn(-c2ccccc2)nc1-c1ccc(Cl)cc1 (stereo not given)
inactive: T-47D breast 80.8% | BT-549 breast 99.5% | MDA-MB-435 melanoma 95.4% | SW-620 colon 103% | MCF7 breast 92.4% | HCT-116 colon 96.8% | HCC-2998 colon 112% | KM12 colon 98%

O=C(Nc1ccc(Cl)c(Cl)c1)Nc1ccc(Cl)c([N+](=O)[O-])c1
active: T-47D breast -2.12% | BT-549 breast -9.25% | MDA-MB-435 melanoma 7.8% | SW-620 colon 9.66% | MCF7 breast 0.367% | HCT-116 colon 1.83% | HCC-2998 colon 2.28% | KM12 colon 2.33%

COc1ccc(-c2nn(-c3ccc(NC(=O)Nc4cc(C(F)(F)F)cc(C(F)(F)F)c4)cc3)cc2-c2ccncc2)cc1Cl
active: MDA-MB-435 melanoma 8.04% | HCT-116 colon 2.45% | KM12 colon 7.63%
inactive: T-47D breast 25.3% | BT-549 breast 17.5% | SW-620 colon 19.5% | MCF7 breast 15.5% | HCC-2998 colon 12.3%

CCc1c2cc(Cl)ccc2n2cc(Cc3ccccc3)[nH]c(=O)c12
inactive: T-47D breast 104% | BT-549 breast 101% | MDA-MB-435 melanoma 102% | SW-620 colon 99.4% | HCC-2998 colon 97.1% | KM12 colon 98%

COC(=O)/C=C/C(=O)c1cc(C)cc(C)c1O
inactive: T-47D breast 100% | BT-549 breast 103% | MDA-MB-435 melanoma 103% | SW-620 colon 110% | MCF7 breast 95.5% | HCT-116 colon 106% | HCC-2998 colon 96.7% | KM12 colon 99.1%

O=c1c2ccccc2sc2c(NCCCNCCO)nc3ccccc3c12
active: MDA-MB-435 melanoma 5.01% | SW-620 colon -62.4% | MCF7 breast -72.9% | HCT-116 colon -57.5% | HCC-2998 colon -49.2% | KM12 colon 6.31%
inactive: T-47D breast 65.9% | BT-549 breast 72.3%

Cc1ccccc1C[P+](c1ccccc1)(c1ccccc1)c1ccccc1
inactive: T-47D breast 26% | BT-549 breast 29.6% | MDA-MB-435 melanoma 14.6% | SW-620 colon 22.8% | MCF7 breast 10.8% | HCT-116 colon 15.7% | HCC-2998 colon 12.2% | KM12 colon 14.5%

C=C1C(=O)O[C@H]2[C@H]1CC/C(COC(=O)c1cc(OC)c(OC)c(OC)c1)=C\CC[C@@]1(C)O[C@@H]21
active: T-47D breast -38.7% | BT-549 breast -42% | MDA-MB-435 melanoma -53% | SW-620 colon -49.5% | MCF7 breast -16.5% | HCT-116 colon -84.8%
inactive: HCC-2998 colon 41.2% | KM12 colon 54.5%

O=C(NOC1OC(CO)C(O)C(O)C1O)Nc1ccccc1 (stereo not given)
inactive: T-47D breast 78.7% | BT-549 breast 110% | MDA-MB-435 melanoma 102% | SW-620 colon 106% | MCF7 breast 87.9% | HCT-116 colon 105% | KM12 colon 105%

C=C1C(=O)O[C@H]2[C@H]1CC/C(COC(=O)c1cccc3ccccc13)=C\CC[C@@]1(C)O[C@@H]21
inactive: HCC-2998 colon 62.7% | KM12 colon 19.9%
active: T-47D breast -60% | BT-549 breast -45.1% | MDA-MB-435 melanoma -54.2% | SW-620 colon -52.8% | MCF7 breast -42.9% | HCT-116 colon -93.8%

COc1ccc(-c2nn(-c3cccc(Cl)c3)cc2-c2cc(-c3ccc(Br)cc3)[nH]c(=O)c2C#N)cc1
inactive: T-47D breast 70.8% | BT-549 breast 66.3% | MDA-MB-435 melanoma 94.4% | SW-620 colon 73.5% | MCF7 breast 65% | HCT-116 colon 79.7% | HCC-2998 colon 98.4% | KM12 colon 91.8%

COc1cc(-c2nc3ccccc3s2)ccc1OCc1nc2n(n1)S(=O)(=O)c1ccccc1N2c1ccccc1
inactive: T-47D breast 101% | BT-549 breast 104% | MDA-MB-435 melanoma 107% | SW-620 colon 102% | MCF7 breast 105% | HCT-116 colon 99.5% | HCC-2998 colon 129% | KM12 colon 101%

CC(=O)O[C@@H]1[C@@H](OC(C)=O)[C@H](OC(C)=O)CO[C@H]1Nc1cccc2ccccc12
inactive: T-47D breast 86.6% | BT-549 breast 89.1% | MDA-MB-435 melanoma 102% | SW-620 colon 98.4% | HCC-2998 colon 94.2% | KM12 colon 84.2%

CO[C@H]1/C=C/C=C/C=C/C[C@H](OC(=O)[C@@H](C)NC(=O)C2CCCCC2)[C@H](C)[C@@H](O)/C(C)=C\CCC2=CC(=O)C=C(NC(=O)C1)C2=O
active: T-47D breast -15.1% | BT-549 breast -19.6% | MDA-MB-435 melanoma -29.1% | SW-620 colon 2.69% | MCF7 breast -11% | HCT-116 colon -18.4% | HCC-2998 colon -19.2% | KM12 colon -9.05%

O=C(O)c1cn(C2CC2)c2cc(N3CCN(C(=O)CSc4nc(NS(=O)(=O)c5ccccc5)cc(=O)[nH]4)CC3)c(F)cc2c1=O
inactive: T-47D breast 116% | BT-549 breast 99% | MDA-MB-435 melanoma 90.1% | SW-620 colon 99.9% | HCC-2998 colon 91.7% | KM12 colon 91.6%

COc1ccc(/C=N/C2=NNC(C)(c3ccccc3O)N2C(Cc2c[nH]c3ccccc23)C(=O)O)cc1 (stereo not given)
active: MDA-MB-435 melanoma 3.69%
inactive: T-47D breast 12.9% | BT-549 breast 21.6% | SW-620 colon 17.2% | MCF7 breast 13.1% | HCT-116 colon 10.8% | HCC-2998 colon 47.7% | KM12 colon 13.1%

O=[N+]([O-])c1ccccc1NC1c2ccccc2Oc2ccccc21
inactive: T-47D breast 76.5% | BT-549 breast 54.8% | SW-620 colon 19.8% | MCF7 breast 57.1% | HCT-116 colon 30.3% | HCC-2998 colon 66% | KM12 colon 26.3%
active: MDA-MB-435 melanoma -47.7%

COc1cc(Nc2ncccc2C(=O)Nc2nc3ccc(F)cc3s2)cc(OC)c1OC
inactive: T-47D breast 36.2% | BT-549 breast 89.3% | MDA-MB-435 melanoma 21% | SW-620 colon 96.8% | MCF7 breast 94.9% | HCT-116 colon 13.8% | HCC-2998 colon 84.7% | KM12 colon 78.9%

COc1ccc(OC)c(NCC(=O)n2nc(/C=C\c3ccc(O)c(OC)c3)cc2/C=C\c2ccc(O)c(OC)c2)c1
inactive: T-47D breast 15.5% | BT-549 breast 17.1% | HCC-2998 colon 18% | KM12 colon 11.1%
active: MDA-MB-435 melanoma 5.88% | SW-620 colon 9.13%

COc1ccc(-c2cc(-c3nnc(SC/C(=N\O)c4ccccc4)n3-c3ccccc3)c3ccccc3n2)cc1
inactive: T-47D breast 106% | BT-549 breast 108% | MDA-MB-435 melanoma 108% | SW-620 colon 102% | HCC-2998 colon 103% | KM12 colon 98.9%

O=C(Nc1cccc(-n2ccc3c(NC(=O)c4ccccc4)nccc32)c1)Nc1cc(C(F)(F)F)cc(C(F)(F)F)c1
active: BT-549 breast 2.85% | MDA-MB-435 melanoma -34.1% | HCT-116 colon -15.8% | KM12 colon -15.2%
inactive: T-47D breast 55% | SW-620 colon 21.2% | MCF7 breast 13.6% | HCC-2998 colon 13.2%

CCC1S/C(=N\N=C(/C)c2cccs2)N(c2ccccc2)C1=O (stereo not given)
inactive: T-47D breast 90.6% | BT-549 breast 112% | MDA-MB-435 melanoma 117% | SW-620 colon 96.1% | MCF7 breast 84.5% | HCT-116 colon 90.2% | HCC-2998 colon 121% | KM12 colon 115%

CN(CCNCc1ccccn1)CCNCc1ccccn1
active: T-47D breast 0.513% | BT-549 breast -2.61% | MDA-MB-435 melanoma -30.7% | SW-620 colon 4.13% | MCF7 breast 6.52% | HCT-116 colon -25.2% | HCC-2998 colon -46.8% | KM12 colon -0.112%

CC[C@H]1[C@@H]2C=C[C@@H]3[C@H]4C/C=C\C(=O)NCCC[C@@H]5NC(=O)/C(=C(O)/C=C/[C@@H]4C[C@@H]3[C@H]2C[C@H]1C)C5=O
active: BT-549 breast -49.2% | MDA-MB-435 melanoma -81% | HCT-116 colon -11.8%
inactive: T-47D breast 33.7% | SW-620 colon 69.2% | MCF7 breast 41.3% | HCC-2998 colon 52.8% | KM12 colon 63.8%

CCN(CC)CCNCC(O)Cc1ccc(OC)cc1 (stereo not given)
inactive: T-47D breast 91.5% | BT-549 breast 83.9% | MDA-MB-435 melanoma 108% | SW-620 colon 103% | MCF7 breast 103% | HCT-116 colon 82.4% | HCC-2998 colon 101% | KM12 colon 106%

N#Cc1c(N)nc2c(c1N)C(c1ccc(Cl)cc1)C1=C(CCCC1=O)N2c1sc2c(c1C#N)CCCC2 (stereo not given)
inactive: T-47D breast 96.8% | BT-549 breast 96.1% | MDA-MB-435 melanoma 112% | MCF7 breast 99.7% | HCT-116 colon 70.8% | HCC-2998 colon 90.3% | KM12 colon 89.7%

COC(=O)c1ccc(NC(N)=NCC(C)(C)COc2ccc(C(F)(F)F)cc2)nc1
inactive: T-47D breast 28.7% | MDA-MB-435 melanoma 58.3% | SW-620 colon 27.3% | KM12 colon 46.7%
active: MCF7 breast 8.58% | HCT-116 colon 0.764% | HCC-2998 colon 2.3%
